Hit rate of the full screen: of about 31,000 sequences, about 1,400 (4.5%) were called active. The full list was thinned out, with actives kept by preference. A number with no mark means an inactive call.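 Rule for the calls: active = median seed-adjusted z-score above 1 or below -1; inactive = the rest.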
Test: Novel Modifiers of Survival Motor Neuron (SMN) Protein: Gene Identification via Genome-wide siRNA Screen;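 note: luminescence tracks full-length SMN protein made from the SMN2 reporter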
Settings: HEK293T SMN2-luciferase reporter, siRNA knockdown, 72 h; actives lie on both sides
Outline: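 siRNA screen, 10418 genes ×3 siRNAs; 1 pmol/well, lipid reverse transfection into HEK293T SMN2-luc reporter line. 72 h, 37 °C, 5% CO2; ONE-Glo readout. Data: neg-ctrl normalized, log10, MAD; hit = MAD >1.0 or < -1.0.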

Sequence	median seed-adjusted z-score
GCGUUAUCCUCGUACCUUUTT against STC2	-0.00039
CCUUCAAUGUGGGCUACCATT against DEGS2	-0.305
GCAAGAAGAGAUUAGCAAATT against EIF2C2	-0.183
GGAGUUGAUUUUAUGAUUATT against RAB30	0.395
GUUCCAUCUUGAUCGAGUATT against RASSF9	0.314
GGACUUGGUUUUUCGUACATT against MED14	-3.22 (active)
GAAGGAUUUUGAGCCCGAATT against LETM1	-0.491
CCGGAAAUUUGGGACGCAATT against DHX58	-0.302
GGAGUGAAGACUUCGAGAATT against KCNN2	-0.0251
GCUCGUAAGAGUGCAAGUATT against USPL1	-1.87 (active)
GCGUCAUGAUGUUCACCUATT against ITGB5	-0.00882
GACCUGAUGUGGACCCAGATT against MIOX	0.14
GGGUUUAACUUUCAGAGAUTT against VN2R1P	-0.25
CCAAUGCUGUGACUUUCGATT against KIFC3	0.54
GGAUACAUUAAGCUAAUAATT against PRMT3	0.00875
GCAGAGAUCAGCAACGUGATT against KRT77	-0.0863
AGCAGAUGGUUUUCGAGAATT against COPZ2	-1.23 (active)
AGGUAGAAUGGACAAGUGATT against PPP1R11	-0.498
GGAUGGUUGUGAGCCGCUATT against ZNF784	0.291
GGGAAGGCAAUAAAACUUATT against TAAR9	-1.07 (active)
GGAACUGUUUAUAAGGGUATT against RAF1	0
AGUUAGAGGUAGCAUUAUATT against FZD5	-0.129
CUCUUUGACCGGUUGCUCATT against EGLN2	-0.349

Sequence	median seed-adjusted z-score
CUCUCUUCGUAGAUCAAGATT against SFRS7	0.44
GCAGCGACCUUUCAGAACATT against SALL1	-0.526
GCACAACUGUAGAGACAGATT against CIDEC	0.189
AGAUGUUCUGAGGCUGAUATT against OASL	1.02 (active)
GCAUGGUAAUUUAUAGUUUTT against NGF	-0.325
AGAGGAUCAAGGUUUUAAATT against APBA2	1.66 (active)
GGCGAGAAGAGCAACGUAATT against DDX46	-1.24 (active)
GGGUUGGUUUGGGCCUGAATT against SOX12	0.478
CGUGGGAUGCUCAAAGAUATT against EZR	0.0344
GGACUUCUUUUGUCAUGCATT against BCKDHB	0.366
UCUGCUAACCUGAAAGUAATT against CARD8	0.115
GCCUAUCAAUUGUUCGGGATT against TTF1	1.76 (active)
GGGAGAGUGGUGAACGUAUTT against CBR1	-0.6
AGAGCAUCCUAAACGACCATT against SMUG1	-1.38 (active)
CCAUCUUGGUAAUGCCCAUTT against HTR1D	-0.155
CAAGUGGGCUGAGUACCAUTT against PHPT1	1.27 (active)
GCUACAUCUUUAUAAGGGATT against IL12RB2	0.368
CUUCCAAUGUUAAUGGACATT against VHLL	-0.0852
GGAUAAUGAUCGCGAGGAATT against ALS2	0
CCUUGUCUGUGCUCAAGUATT against USP35	-0.219
GUGGGUAACUGGAACAAAATT against MFGE8	0.0367
AGACCUUCGUGGAAAAAUATT against CDC37	0
CAACCUGCUCUACAGCAAATT against PRSS27	1.03 (active)

Sequence	median seed-adjusted z-score
AGGCCUUUCUUACCCAGAATT against MAP2K1	0.942
ACAUGGUUAUUCCCAGUGATT against AKR1CL2	-0.949
CGGUCAUGCUGAUCACCUUTT against GPR119	-0.382
CCUACUAUCAAGAUUCAAATT against HERC3	-0.0884
GAUCCGUUCUGAUUAGUGATT against EZH1	0.268
CCAGGCAAAUAGUGAAGAATT against VAX1	0.937
CAACAACCUUACACGAGUATT against LRIG2	0.386
CGAGUUACUUUUCAGCUAATT against MYH4	-1.8 (active)
GGGUCUCAGAAGACGUGUATT against CRAT	-1.42 (active)
CCUCAGAACCGGCAAGAAATT against TNFAIP1	0.0766
GGACCUACGUUGCAGUUCATT against SUZ12	-1.65 (active)
GGACCACUAUUUACAGCAATT against FUCA2	0.562
CUACAGCCUAUAUAUGAAATT against FCRL1	-0.873
CACCGUUCAUCUGCACAGATT against KATNA1	-0.471
CUUCAAGAAUAAGUACGAATT against KRT7	0
GGUUCACUUUGAUAGUACUTT against CLCA4	0.186
GACUCAAUGCUACUAUCAATT against ADAM32	1.75 (active)
GCUCAACAGUCCCUAGUUATT against RSC1A1	0.438
GAAUCAAUAUAAUCUAGCATT against UBE2Q2	0.146
GCGGAGCAUUUGCAACAAATT against NR6A1	-0.287
CACUAUUGCAUGUAUCGAATT against ARHGAP10	-0.458
CAAGUGUCUAUGUAACGAATT against FBN2	0.373
GAUGAGACUUUGACUAUAATT against FGD6	0.536

Reference: PubChem BioAssay AID1347426 (Functional Genomics Laboratory (NCATS/FGL), 2020)
